Calls of active or inactive are those of the source.
Experiments:
[1] = tested on: Plasmodium falciparum Sir2 (PF13_0152, Sir2A); experiment: Plasmodium falciparum Sir2A binding compounds – biochemical, small-molecule microarray, 635 nm fluorescence, primary screen (AID 1098); conditions: fluorescence 635 nm, higher = more signal;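 further: score merges spot fluorescence intensity with its signal-to-noise ratio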
[2] = probe aDKK1 binding to arrayed compounds – biochemical, biotinylated probe, 635/667 nm fluorescence, primary screen (AID 1099); conditions: small-molecule microarray, higher = more signal;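 further: score merges 667nm spot fluorescence with signal to noise across triplicate slides; reference of the scale not given here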
[3] = probe aCHRDL2 binding to arrayed compounds – biochemical, biotinylated probe, 635/667 nm fluorescence, primary screen (AID 1100); conditions: small-molecule microarray, higher = more signal
[4] = change in splice reporter luminescence, either direction, cell-based, HEK293, spliceosome inhibition project, primary screen (AID 1101); conditions: HEK293 splicing luciferase reporter, 24 h, higher = more signal, called active from +8 up or from −8 down;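 further: HEK293 cells carrying a splicing-competent luciferase reporter gene; test concentration not given here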
[5] = biological target: Fibroblast growth factor 10 (Homo sapiens) (UniProt O15520); experiment: compounds binding fibroblast growth factor 10 – biochemical, small-molecule microarray, 635 nm fluorescence, primary screen (AID 1102); conditions: FGF10 binding, fluorescence 635 nm, higher = more signal
Chain of Fibroblast growth factor 10 (Homo sapiens) (O15520 whole entry, looked up): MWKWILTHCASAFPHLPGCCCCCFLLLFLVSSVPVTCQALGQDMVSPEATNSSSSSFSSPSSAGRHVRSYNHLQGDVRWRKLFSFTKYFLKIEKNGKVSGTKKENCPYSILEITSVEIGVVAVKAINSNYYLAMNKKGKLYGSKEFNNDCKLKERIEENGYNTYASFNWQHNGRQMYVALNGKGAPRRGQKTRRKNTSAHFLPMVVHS

[6] = tested on: glycogen synthase kinase-3 (GSK3A per assay name; protocol says GSK3B); experiment: compounds binding glycogen synthase kinase-3 – biochemical, small-molecule microarray, 635 nm fluorescence, GSK3A, primary screen (AID 1103); conditions: fluorescence 635 nm, higher = more signal; further: the record names both GSK3A and GSK3B
[7] = biological target: Epidermal growth factor receptor (Homo sapiens) (UniProt P00533); experiment: compounds binding epidermal growth factor receptor – biochemical, small-molecule microarray, 635 nm fluorescence, primary screen (AID 1104); conditions: EGFR binding, higher = more signal;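 further: score merges 667 nm emission intensity with spot signal to noise over triplicate slides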
Chain of Epidermal growth factor receptor (Homo sapiens) (P00533 whole entry, looked up): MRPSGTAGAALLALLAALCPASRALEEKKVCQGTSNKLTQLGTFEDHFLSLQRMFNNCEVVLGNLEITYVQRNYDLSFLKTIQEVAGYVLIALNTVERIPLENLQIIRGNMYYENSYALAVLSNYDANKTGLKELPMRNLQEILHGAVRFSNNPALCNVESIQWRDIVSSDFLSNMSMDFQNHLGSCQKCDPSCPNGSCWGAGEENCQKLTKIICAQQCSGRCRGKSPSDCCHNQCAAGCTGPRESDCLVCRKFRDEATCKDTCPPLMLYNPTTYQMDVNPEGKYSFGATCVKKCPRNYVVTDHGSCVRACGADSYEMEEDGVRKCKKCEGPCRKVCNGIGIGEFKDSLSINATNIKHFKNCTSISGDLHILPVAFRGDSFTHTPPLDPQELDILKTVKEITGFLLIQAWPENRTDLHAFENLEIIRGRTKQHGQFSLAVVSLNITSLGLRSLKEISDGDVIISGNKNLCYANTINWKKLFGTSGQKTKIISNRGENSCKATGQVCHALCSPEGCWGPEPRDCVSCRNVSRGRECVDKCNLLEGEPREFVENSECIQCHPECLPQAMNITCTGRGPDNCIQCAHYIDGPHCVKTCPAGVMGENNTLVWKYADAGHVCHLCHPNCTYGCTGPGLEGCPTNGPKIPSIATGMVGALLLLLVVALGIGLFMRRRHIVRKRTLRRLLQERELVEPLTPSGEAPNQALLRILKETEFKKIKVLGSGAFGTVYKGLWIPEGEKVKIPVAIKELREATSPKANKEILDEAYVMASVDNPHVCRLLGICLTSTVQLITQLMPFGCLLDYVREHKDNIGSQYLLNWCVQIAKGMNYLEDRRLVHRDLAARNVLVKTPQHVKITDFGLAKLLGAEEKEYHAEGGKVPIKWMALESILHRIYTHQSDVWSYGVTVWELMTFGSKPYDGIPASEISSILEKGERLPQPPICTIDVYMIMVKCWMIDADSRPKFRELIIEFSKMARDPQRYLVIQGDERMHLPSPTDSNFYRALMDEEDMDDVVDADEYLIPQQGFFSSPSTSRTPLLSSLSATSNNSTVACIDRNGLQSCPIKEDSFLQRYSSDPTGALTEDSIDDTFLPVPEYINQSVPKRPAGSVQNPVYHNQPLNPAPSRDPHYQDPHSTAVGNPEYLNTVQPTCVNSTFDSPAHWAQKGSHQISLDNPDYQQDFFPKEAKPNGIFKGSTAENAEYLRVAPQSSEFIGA

[8] = biological target: Follistatin-related protein 3 (Homo sapiens) (UniProt O95633); experiment: compounds binding follistatin-related protein 3 – biochemical, small-molecule microarray, 635 nm fluorescence, primary screen (AID 1105); conditions: FSTL3 binding, higher = more signal;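 further: score merges emission near 667 nm and signal to noise per printed spot across three slides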
Chain of Follistatin-related protein 3 (Homo sapiens) (O95633 whole entry, looked up): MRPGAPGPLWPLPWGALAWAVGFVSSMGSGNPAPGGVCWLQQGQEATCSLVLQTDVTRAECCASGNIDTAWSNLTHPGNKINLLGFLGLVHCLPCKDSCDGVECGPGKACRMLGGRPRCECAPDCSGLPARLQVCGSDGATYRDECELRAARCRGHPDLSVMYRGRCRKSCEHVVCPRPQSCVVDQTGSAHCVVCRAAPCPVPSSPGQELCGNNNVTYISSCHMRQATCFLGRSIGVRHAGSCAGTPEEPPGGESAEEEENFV

[9] = biological target: Dickkopf-related protein 1 (Homo sapiens) (UniProt O94907); experiment: small molecules binding DKK1 protein – biochemical, small-molecule microarray, 635 nm fluorescence scan, primary screen (AID 1106); conditions: higher = more signal;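 further: score merges emission near 667 nm with signal to noise over three replicate slides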
Chain of Dickkopf-related protein 1 (Homo sapiens) (O94907 whole entry, looked up): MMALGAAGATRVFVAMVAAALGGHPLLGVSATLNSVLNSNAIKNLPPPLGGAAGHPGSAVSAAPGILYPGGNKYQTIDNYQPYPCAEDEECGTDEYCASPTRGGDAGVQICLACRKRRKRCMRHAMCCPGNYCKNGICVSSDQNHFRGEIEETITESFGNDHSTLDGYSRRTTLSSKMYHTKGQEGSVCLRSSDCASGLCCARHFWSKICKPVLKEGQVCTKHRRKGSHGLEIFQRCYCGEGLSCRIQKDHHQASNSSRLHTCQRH

[10] = tested on: Inhibin beta A chain (activin A); experiment: small molecules binding activin A – biochemical, small-molecule microarray, 635 nm fluorescence scan, primary screen (AID 1107); conditions: INHBA, higher = more signal;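 further: mouse activin A protein probed at 4.33 µg/mL on printed slides; score merges bound-protein fluorescence near 667 nm with spot signal-to-noise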

SMILES	composite z-score [1]	composite z-score [2]	composite z-score [3]	z-score [4]	composite z-score [5]	composite z-score [6]	composite z-score [7]	composite z-score [8]	composite z-score [9]	composite z-score [10]
O=C(Cc1ccccc1)[C@H]1C2C=CCCC(c3ccccc3)=C2CN1Cc1ccccc1 (stereo not given in full)	-0.313	-0.138	-0.191	-0.445 (inactive)	-0.0435	-0.117	-0.097	-0.137	0.191	0.707
C=CCNC(=O)[C@@H]1[C@H]2C(=O)O[C@H](c3ccccc3)[C@H](c3ccccc3)N2[C@H](c2ccc(OCCO)cc2)[C@@]12C(=O)N(C(=O)OCCOC)c1ccc(C#Cc3ccc(OC)cc3)cc12	1.29	0.0181	0.299	-1.33 (inactive)	0.753	1.27	0.356	1.34	0.489	0.688
[N-]=[N+]=Nc1ccccc1C[C@]1(C(=O)N2CCOCC2)COC(c2ccc(OCCCO)cc2)=N1	1.6	0.399	0.948	-0.59 (inactive)	0.613	1.33	-0.262	0.634	-0.259	0.959
C=C(/C(=C/C[C@H](OC(C)=O)c1ccc(CO)o1)c1cnc2ccccc2c1)C(C)C	1.1	-0.151	-0.483	0.652 (inactive)	1.44	1.21	0.845	1.58	0.643	1.52
CCCCNC(=O)c1ccc(C#CC(C)(C)C)c(OC(C)=O)c1	0.311	-0.369	-0.675	-1.11 (inactive)	1.11	1.04	0.841	1.44	0.689	1.12
COC(=O)[C@@]1(Cc2ccc(OC)cc2)[C@H]2c3cc(C(=O)N(C)C)n(Cc4ccc(C)o4)c3C[C@H]2CN1C(=O)c1ccccc1	1.34	0.766	0.923	4.83 (inactive)	0.251	1.18	-0.102	0.514	-0.716	0.861
CCCCC(CC)C(O)C1C=CC2C(=O)N(c3ccccc3)C(=O)C2N1Nc1ccccc1F (stereo not given)	1.02	0.36	0.852	-0.561 (inactive)	0.944	1.23	-0.187	0.517	-0.505	0.744
NC(=O)[C@H]1[C@@H]2C(=O)O[C@@H](c3ccccc3)[C@@H](c3ccccc3)N2[C@@H](c2ccc(OCCO)cc2)[C@]12C(=O)Nc1ccc(C#CCCO)cc12	0.912	0.313	0.485	0.728 (inactive)	0.251	0.608	0.189	0.255	0.24	0.779
C=CC[C@@H](OC(=O)Nc1ccc(OC)cc1)c1ccc(O)c(F)c1	1.69	-0.0015	0.74	-1.95 (inactive)	-0.549	-0.363	-1.2	-0.741	-0.658	0.19
COc1ccc([Si](C)(C)[C@@H]2[C@@H](CCO)O[C@]3(C(=O)N(Cc4ccccc4)c4ccc(NC(=O)[C@H](C)O)cc43)[C@H]2C)cc1	0.728	-0.106	-0.147	-1.75 (inactive)	0.867	1.29	0.778	1.14	0.43	-0.159
CC(C)C(O)C1C=CC2C(=O)N(c3ccccc3)C(=O)C2N1Nc1ccccc1 (stereo not given)	1.06	0.584	0.432	-0.307 (inactive)	1.22	0.0942	0.34	1.41	-0.0988	0.326
C=CCNC(=O)[C@@H]1[C@H]2C(=O)O[C@H](c3ccccc3)[C@H](c3ccccc3)N2[C@H](c2ccccc2OCCO)[C@@]12C(=O)Nc1ccc(C#CCC(C(=O)OC)C(=O)OC)cc12	1.66	-0.319	-0.604	-3.31 (inactive)	0.395	1.03	-0.114	0.276	0.0965	0.482
CC(C)(C)OC(=O)CC[C@@]1(C(=O)NCC(O)CO)N=C(c2ccc(OCCCO)cc2)O[C@@H]1c1ccccc1CN=[N+]=[N-] (stereo not given in full)	0.552	0.726	0.918	-0.0605 (inactive)	0.364	0.706	-0.0699	0.335	-0.39	0.349
COCCOC(=O)N1C(=O)[C@@]2(c3cc(C#CCC(C(=O)OC)C(=O)OC)ccc31)[C@H](c1ccc(OCCO)cc1)N1[C@H](c3ccccc3)[C@H](c3ccccc3)OC(=O)[C@H]1[C@@H]2C(=O)N1CCc2cc(OC)c(OC)cc2C1	0.752	0.258	0.0031	0.414 (inactive)	1.4	1.31	0.76	1.28	0.411	0.622
Cc1ccc(NN2C(C(O)c3c(F)cccc3Cl)C=CC3C(=O)N(C4CCCCC4)C(=O)C32)cc1 (stereo not given)	0.338	0.827	1.07	-1.19 (inactive)	0.425	1.3	-0.184	0.716	-0.258	1.32
C=CC[C@H](OC(=O)Nc1ccc(SC)cc1)c1ccc(O)c2ccccc12	0.731	-0.0313	0.296	-2.98 (inactive)	0.972	1.29	0.961	1.08	0.778	0.932
O=C1N(CCS(=O)(=O)c2ccccc2)c2ccccc2[C@H]2OC(c3ccc(OCCCO)cc3)=N[C@@]12Cc1ccccc1	1.29	1.1	1.08	-1.49 (inactive)	0.896	1.05	1.03	1.1	1.04	1.04

SMILES	composite z-score [1]	composite z-score [2]	composite z-score [3]	z-score [4]	composite z-score [5]	composite z-score [6]	composite z-score [7]	composite z-score [8]	composite z-score [9]	composite z-score [10]
C=C(COC)/C(=C/C[C@H](OC(=O)c1ccncc1)c1ccc(CO)o1)c1cnc2ccccc2c1	0.296	-0.155	-0.137	0.801 (inactive)	1.12	0.986	0.387	1.34	0.348	1.81
O=C(NCCN1CCOCC1)[C@@H]1c2ccccc2C(=O)N(C2Cc3ccccc3C2)[C@H]1c1ccc(CO)cc1	0.909	0.0974	0.852	-1.38 (inactive)	-0.223	1.05	-0.812	-0.414	-0.666	-0.363
COc1ccc(CCNC(=O)[C@@]2(Cc3ccccc3I)c3ccccc3C(=O)N(C3CCCCC3)[C@H]2c2ccc(CO)cc2)cc1	1.41	0.0563	0.58	-1.17 (inactive)	-0.277	0.302	-0.354	0.123	-0.41	0.272
COCCCNC(=O)[C@@]1(Sc2ccc(C)cc2)CC(=O)N(C2Cc3ccccc3C2)[C@@H]1c1ccc(CO)cc1	1.06	0.106	0.899	-0.866 (inactive)	-1.39	-0.429	-0.787	-1.42	-1.76	-0.115
CCCCC=C[C@@H](NC(=O)OCc1ccccc1Cl)c1ccccc1	0.732	1.53	1.09	0.233 (inactive)	0.431	1.29	0.566	1.19	-0.193	0.709
COC(=O)[C@@]1(Cc2ccc(OC)cc2)[C@H]2c3cc(C(=O)N4CCCC4)n(CCc4c[nH]c5ccc(OC)cc45)c3C[C@H]2CN1C(=O)c1ccccc1	0.789	1.5	1.55	-1.21 (inactive)	0.591	1.14	-0.0086	1.19	-0.299	0.877
Cc1ccc(S[C@]2(C(=O)NCC(F)(F)F)CC(=O)N(Cc3cc(C(F)(F)F)cc(C(F)(F)F)c3)[C@@H]2c2ccc(CO)cc2)cc1	1.13	-0.193	0.532	0.507 (inactive)	-0.463	-0.864	-0.814	-0.861	-0.928	-0.45
Cc1ccc(S[C@]2(C(=O)NCc3ccccc3)CC(=O)N(C3CCCCC3)[C@@H]2c2ccc(CO)cc2I)cc1	1.25	-0.0018	0.379	-1.49 (inactive)	0.861	0.1	-0.104	0.226	-0.358	-0.0734
CCOC(=O)C[C@H]1[C@H](OC(=O)c2cc3ccccc3oc2=O)[C@@H](NC(=O)c2ccccc2)c2cc(OCCCO)ccc2N1C(=O)c1ccccc1	-0.06	-0.198	-0.432	-0.644 (inactive)	0.836	0.775	0.417	0.653	0.415	0.225
CC(C)N1C(=O)C[C@@](C(=O)NC2CC2)(c2ccc([N+](=O)[O-])cc2)[C@H]1c1ccc(CO)cc1	-0.66	0.34	0.993	-1.34 (inactive)	-0.576	-0.3	-1.18	-1.1	-0.674	-1.48
NCCCCCCNC(=O)[C@@H]1C[C@@H]2C(=O)N[C@@H](CCCCN)C(=O)N2[C@@H]1c1ccc(O)cc1	1.32	0.13	0.462	-1.48 (inactive)	0.523	0.456	0.456	0.27	1.16	0.899
COC(=O)[C@@]1(Cc2ccc(OC)cc2)[C@H]2c3cc(C(=O)N4CCCC4)n(CCc4c[nH]c5ccc(O)cc45)c3C[C@H]2CN1C(=O)c1ccccc1	1.29	1.24	1.2	0.129 (inactive)	1.06	0.778	0.309	1.13	-0.32	1.51
CC[C@@H]1C=C(C(=O)O)[C@H](c2ccccc2)N1S(=O)(=O)c1ccc(C)cc1	1.69	0.748	0.853	0.0795 (inactive)	0.825	0.52	-0.482	0.0194	-0.294	0.941
[N-]=[N+]=NCc1ccccc1C[C@@]1(C(N)=O)N=C(c2ccc(OCCCO)cc2)O[C@@H]1c1ccccc1	1.15	0.67	1.04	-1.01 (inactive)	0.001	-0.238	-0.892	-0.443	-1.38	0.389
COCCOC(=O)N1C(=O)[C@@]2(c3cc(C#CC4(O)CCCCCC4)ccc31)[C@H](C(=O)Nc1nc3ccccc3s1)[C@H]1C(=O)O[C@H](c3ccccc3)[C@H](c3ccccc3)N1[C@@H]2c1ccc(O)cc1	1.26	0.316	0.407	1.36 (inactive)	0.992	1.29	0.605	1.3	0.875	0.363
CCCCCN1CC=CC23O[C@@H]4/C=C\CCCOC(=O)C4[C@H]2C(=O)N(C(C)CO)[C@@H]3C1=O (stereo not given in full)	2.01	-0.339	0.525	0.1 (inactive)	-1.43	-1	-1.07	-0.706	-0.964	-0.57
CCCCC(=C=CC[C@H](O)c1ccc(OCCO)cc1)CCO	0.69	-0.194	0.208	-0.0149 (inactive)	0.0655	-0.686	-0.709	-0.24	-0.704	0.817

Reference: PubChem BioAssay
